Our source for the growth inhibition, inhibition and outcome values is PubChem BioAssay.

Assay [1] can be described thus: antimalarial activity against Dd2 strain (AID 2302;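 active = growth inhibition above 50% at the single 2 µM test dose, taken to imply half-maximal potency below 2 µM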;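 also: 0% = DMSO untreated growth and 100% = chloroquine plus artemisinin killed control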). Conditions: P. falciparum Dd2 in RBCs, LDH growth readout, 72 h; at 2 µM; stronger effect = higher value.
Assay [2] can be described thus: human hepatoma cell viability loss – ATP luminescence, cytotoxicity control for P. falciparum antimalarial project, primary screen (AID 2303;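 active = inhibition above 50%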;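 also: 0% = DMSO wells and 100% = digitonin-killed cells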). Conditions: HepG2 viability, 24-48 h, at 10 µM, stronger effect = higher value.
The target of assay [3] is L-lactate dehydrogenase (Plasmodium falciparum (isolate CDC / Honduras)) (UniProt Q27743). As to the kind of experiment: PfLDH activity inhibition – cell lysate, 3D7 strain, counter-screen for P. falciparum growth inhibition project (AID 2304).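 Also: 0% = vehicle and 100% = reference inhibitor.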 Conditions: P. falciparum 3D7 crude extract, LDH APAD/NBT absorbance; at 2 µM; stronger effect = higher value.
Chain of L-lactate dehydrogenase (Plasmodium falciparum (isolate CDC / Honduras)) (Q27743 whole entry, looked up): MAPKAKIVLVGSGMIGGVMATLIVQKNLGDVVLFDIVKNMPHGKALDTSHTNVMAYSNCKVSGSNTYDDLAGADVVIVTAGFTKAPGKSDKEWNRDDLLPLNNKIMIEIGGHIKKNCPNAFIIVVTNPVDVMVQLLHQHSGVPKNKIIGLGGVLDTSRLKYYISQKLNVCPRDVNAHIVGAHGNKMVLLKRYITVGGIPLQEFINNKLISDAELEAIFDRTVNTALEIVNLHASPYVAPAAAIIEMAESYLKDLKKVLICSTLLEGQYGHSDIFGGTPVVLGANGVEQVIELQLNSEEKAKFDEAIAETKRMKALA
Assay [4] can be described thus: inhibition of 3D7 malaria parasite growth – strain 3D7 (AID 2306).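 Also: 0% = DMSO wells and 100% = chloroquine plus artemisinin control wells.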 Conditions: P. falciparum 3D7 erythrocytic growth, LDH absorbance, 72 h; at 2 µM; stronger effect = higher value.
Assay [5] deals with Plasmodium falciparum protein kinase 6 (PK6, PF3D7_1337100) (UniProt Q8IDW1). As to the kind of experiment: PfPK6 kinase inhibitors, biochemical, TCAMS library (AID 1159586). Conditions: recombinant PfPK6, Kinase-Glo ATP depletion luminescence.
Chain of Plasmodium falciparum protein kinase 6 (PK6, PF3D7_1337100) (Q8IDW1 1-305): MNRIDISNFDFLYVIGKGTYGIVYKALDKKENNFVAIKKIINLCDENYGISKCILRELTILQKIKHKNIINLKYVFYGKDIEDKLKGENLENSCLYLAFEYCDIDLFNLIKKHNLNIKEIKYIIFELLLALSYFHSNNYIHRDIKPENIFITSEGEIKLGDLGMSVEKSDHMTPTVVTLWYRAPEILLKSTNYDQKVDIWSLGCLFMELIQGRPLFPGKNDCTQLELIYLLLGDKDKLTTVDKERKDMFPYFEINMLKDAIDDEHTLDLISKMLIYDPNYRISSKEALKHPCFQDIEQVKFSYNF
For assay [6], the target named is Protein kinase 7 (PK7), Plasmodium falciparum 3D7 (PF3D7_0213400) (UniProt Q7YTF7). As to the kind of experiment: inhibition of Plasmodium PK7 catalytic activity – biochemical, TCAMS antimalarial set, Kinase-Glo luminescence (AID 1159587). Conditions: recombinant PfPK7, Kinase-Glo ATP depletion luminescence.
Chain of Protein kinase 7 (PK7), Plasmodium falciparum 3D7 (PF3D7_0213400) (Q7YTF7 1-343): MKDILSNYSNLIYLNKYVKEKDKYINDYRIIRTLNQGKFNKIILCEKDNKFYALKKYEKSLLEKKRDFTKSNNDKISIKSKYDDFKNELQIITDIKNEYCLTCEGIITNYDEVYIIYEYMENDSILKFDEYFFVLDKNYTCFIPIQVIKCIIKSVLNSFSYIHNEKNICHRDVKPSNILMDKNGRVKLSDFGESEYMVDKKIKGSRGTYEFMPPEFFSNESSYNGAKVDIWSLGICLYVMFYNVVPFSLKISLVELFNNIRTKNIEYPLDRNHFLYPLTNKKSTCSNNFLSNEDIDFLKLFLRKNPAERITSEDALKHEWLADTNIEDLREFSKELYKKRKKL
Assay [7] has as its target Calcium-dependent protein kinase 4 (Plasmodium falciparum (isolate 3D7)) (UniProt Q8IBS5). The assay is described as follows: PfCDPK4 kinase inhibitors, biochemical, TCAMS library (AID 1159588; cut-off not given, nearly all actives have IC50 up to about 0.91 µM). Conditions: recombinant PfCDPK4, Kinase-Glo ATP depletion luminescence.

A number with no mark means an inactive call. For some assays here: Entries with a potency or affinity are not part of this list. Calls of active or inactive are those of the source. Unless noted, no rule for the calls is given here.

Chain of Calcium-dependent protein kinase 4 (Plasmodium falciparum (isolate 3D7)) (Q8IBS5 whole entry, looked up): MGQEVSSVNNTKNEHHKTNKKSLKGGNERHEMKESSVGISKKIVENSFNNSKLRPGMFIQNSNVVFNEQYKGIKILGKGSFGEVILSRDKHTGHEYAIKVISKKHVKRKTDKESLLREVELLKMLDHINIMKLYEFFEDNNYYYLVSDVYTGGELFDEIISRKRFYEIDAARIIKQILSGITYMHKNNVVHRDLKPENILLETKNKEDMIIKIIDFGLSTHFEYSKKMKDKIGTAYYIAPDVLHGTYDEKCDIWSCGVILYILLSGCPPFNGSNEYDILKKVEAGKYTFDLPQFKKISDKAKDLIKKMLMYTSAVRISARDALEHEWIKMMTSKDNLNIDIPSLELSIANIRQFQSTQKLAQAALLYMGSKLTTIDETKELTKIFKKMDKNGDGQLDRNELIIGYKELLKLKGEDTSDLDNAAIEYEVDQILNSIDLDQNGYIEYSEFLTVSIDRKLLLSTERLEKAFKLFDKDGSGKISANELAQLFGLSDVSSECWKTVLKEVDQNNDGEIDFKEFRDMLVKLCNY

In the case of `N#Cc1ccc(-c2cnc3ccc(NCCc4cccnc4)nn23)cc1`, the results for the growth inhibition in assay [1] and in assay [4] were 81% (active) and 99% (active), respectively. Also, the inhibition in assay [2] was 27%; in assay [3], 6%. The outcome in assay [5], in assay [6] and in assay [7] was inactive.
Regarding `CCn1c(-c2nc(-c3ccnc(N4CCN(C)CC4)c3)cnc2N)nc2cc(S(C)(=O)=O)ccc21`, the growth inhibition in assay [1] is 76% (active); in assay [4], 101% (active). Also, the values for the inhibition in assay [2] and in assay [3] were 44% and -1%, respectively. Also, the outcome in assay [5], in assay [6] and in assay [7] was inactive.
Take `CN(C(=O)c1cc2c(-c3cncnc3)cccc2[nH]1)c1ccccc1`: the growth inhibition in assay [1] is 99% (active); in assay [4], 92% (active). In addition, the inhibition in assay [2] was 1%; in assay [3] it was 0%. Besides, the outcome in assay [5], in assay [6] and in assay [7] was inactive.
On to `COCCNCc1cccc(-c2ccc3c(Nc4ccc(Oc5ccccc5)cc4)ccnc3c2)c1`, for which the figures for the growth inhibition in assay [1] and in assay [4] were 99% (active) and 101% (active), respectively. Besides, the figures for the inhibition in assay [2] and in assay [3] were 25% and 2%, respectively. Further, the result in assay [5], in assay [6] and in assay [7] was inactive.
`COCCNCc1cccc(-c2ccc3c(Nc4ccc(Oc5cccnc5)cc4)ccnc3c2)c1`: the growth inhibition in assay [1] is 99% (active); in assay [4] it was 100% (active). In addition, the inhibition in assay [2] is 58% (active); in assay [3], -5%. The outcome in assay [5], in assay [6] and in assay [7] was inactive.
`CN1CCN(CCCNCc2cccc(Nc3nccc(Nc4ccc(Oc5ccccc5)cc4)n3)c2)CC1`: the growth inhibition was 80% (active) in assay [1] and 100% (active) in assay [4]. Moreover, the inhibition in assay [2] was 97% (active); in assay [3] it was -2%. Besides, the outcome in assay [5], in assay [6] and in assay [7] was inactive.
Turning to `CS(=O)(=O)Cc1ccc(Nc2nccc(-c3c(-c4cccc(NC(=O)c5c(F)cccc5F)c4)nn4ncccc34)n2)cc1`, the growth inhibition in assay [1] was 93% (active); in assay [4] it was 97% (active). Further, the inhibition is 86% (active) in assay [2] and 1% in assay [3]. Further, the result in assay [5], in assay [6] and in assay [7] was inactive.
Take `CCOC(=O)c1cccc(NC(=O)Nc2cccc(-c3ncc(OCCCN)c4c3nc(-c3nonc3N)n4CC)c2)c1`: the values for the growth inhibition in assay [1] and in assay [4] were 98% (active) and 100% (active), respectively. For the same compound, the values for the inhibition in assay [2] and in assay [3] were 16% and 2%, respectively. Further, the outcome in assay [5], in assay [6] and in assay [7] was inactive.
On to `COCCNCc1ncsc1-c1ccc2c(Nc3cc(O)c(Cl)cc3F)ccnc2c1`, for which the growth inhibition is 92% (active) in assay [1] and 101% (active) in assay [4]. Also, the figures for the inhibition in assay [2] and in assay [3] were 0% and -5%, respectively. Besides, the outcome in assay [5], in assay [6] and in assay [7] was inactive.
Turning to `CC(C)(CNCc1ccc(F)c(F)c1)c1nc(-c2ccc(Cl)c(O)c2)c(-c2ccncc2)[nH]1`, the growth inhibition in assay [1] was 89% (active); in assay [4], 102% (active). Moreover, the inhibition in assay [2] is 74% (active); in assay [3], 2%. In addition, the result in assay [5], in assay [6] and in assay [7] was inactive.
Take `Cc1cc(F)ccc1-c1nc(Nc2ccncc2)c2ccn(C)c2n1`: the growth inhibition in assay [1] was 8%; in assay [4], 89% (active). Besides, the values for the inhibition in assay [2] and in assay [3] were 9% and 5%, respectively. Moreover, the outcome in assay [5], in assay [6] and in assay [7] was inactive.
Consider `COc1ccc(-c2cnc3ccc(NC4CCC(O)CC4)nn23)cn1` (configuration not stated), for which the growth inhibition in assay [1] was 73% (active); in assay [4], 98% (active). Also, the inhibition in assay [2] was 54% (active); in assay [3] it was 4%. Besides, the result in assay [5], in assay [6] and in assay [7] was inactive.
`CCn1c(-c2nonc2N)nc2c(-c3cccc(NC(=O)Nc4ccccc4OC)c3)ncc(OCCCN)c21`: the growth inhibition in assay [1] was 58% (active); in assay [4] it was 92% (active). In addition, the inhibition in assay [2] was 84% (active); in assay [3] it was -2%. The outcome in assay [5] and in assay [6] was inactive.
Turning to `CC(C)(CNC(=O)C1CCN(Cc2ccc(Cl)cc2)CC1)c1nc(-c2ccc(Cl)c(O)c2)c(-c2ccncc2)[nH]1`, the growth inhibition in assay [1] is 83% (active); in assay [4], 100% (active). Besides, the inhibition in assay [2] is 36%; in assay [3], -6%. For the same compound, the outcome in assay [5], in assay [6] and in assay [7] was inactive.
For the compound `CC(C)(CNCc1ccccc1)c1nc(-c2ccc(Cl)c(O)c2)c(-c2ccncc2)[nH]1`, the growth inhibition in assay [1] is 99% (active); in assay [4] it was 101% (active). Moreover, the inhibition in assay [2] is 77% (active); in assay [3], -2%. Also, the result in assay [5], in assay [6] and in assay [7] was inactive.
As to `CC(c1cccc(Nc2nccc(-c3c(-c4cccc(NC(=O)c5c(F)cccc5F)c4)nn4ccccc34)n2)c1)S(C)(=O)=O` (configuration not stated), the growth inhibition in assay [1] is 99% (active); in assay [4], 98% (active). Moreover, the inhibition was 76% (active) in assay [2] and -6% in assay [3]. The outcome in assay [5] and in assay [6] was inactive.
Take `COc1cc(Nc2nccc(-c3c(-c4cccc(NC(=O)c5c(F)cccc5F)c4)nn4ccccc34)n2)cc(OC)c1OC`: the growth inhibition in assay [1] and in assay [4] was 98% (active) throughout. The inhibition in assay [2] is 74% (active); in assay [3], 4%. Besides, the result in assay [5] and in assay [6] was inactive.
As to `NCC1(c2nc(-c3ccc(Cl)c(O)c3)c(-c3ccncc3)[nH]2)CCCCC1`, the growth inhibition in assay [1] and in assay [4] was 98% (active) in each case. In addition, the results for the inhibition in assay [2] and in assay [3] were 48% and -2%, respectively. Also, the outcome in assay [5], in assay [6] and in assay [7] was inactive.
In the case of `COc1ccc2nc(-c3cc(-c4ccc(NC(C)=O)cc4)cnc3N)[nH]c2c1`, the growth inhibition was 73% (active) in assay [1] and 93% (active) in assay [4]. Also, the figures for the inhibition in assay [2] and in assay [3] were 55% (active) and -1%, respectively. In addition, the outcome in assay [5], in assay [6] and in assay [7] was inactive.
In the case of `COc1cccc(CNCC(C)(C)c2nc(-c3ccc(Cl)c(O)c3)c(-c3ccncc3)[nH]2)c1`, the growth inhibition in assay [1] is 98% (active); in assay [4], 101% (active). In addition, the inhibition in assay [2] was 74% (active); in assay [3], -9%. The result in assay [5], in assay [6] and in assay [7] was inactive.
